Assay outcomes as filed in PubChem BioAssay.
The list is not random: actives were taken first. Their share in the collection is about 3.3%.
SSB-PriA inh – inhibitors of Klebsiella pneumoniae PriA binding to SSB C-terminal tail, primary screen, biochemical, AlphaScreen; PriA–SSB C-terminal tail interaction (Klebsiella pneumoniae); AlphaScreen SSBct-PriA binding, biotinylated peptide; inhibition, % at 33 µM; actives 0.6% (n = 430,000); AID 1272365, 2023; in the data active = inhibition mostly above about 37%, no sharp cut-off; inactive = mostly below about 20%
BoNT-A LC inh2 – BoNT/A light chain protease inhibitors, primary screen, biochemical, flow cytometry, MLPCN library; Botulinum neurotoxin type A light chain protease (Clostridium botulinum A str. ATCC 3502); multiplex microsphere protease substrate cleavage; inhibition, % at 10 µM; actives 0.17% (n = 360,000); AID 588499, 2011
BoNT F protease – BoNT/F light chain protease inhibitors, primary screen, biochemical, flow cytometry, MLPCN library | Botulinum neurotoxin type F light chain protease (Clostridium botulinum) | inhibition, % at 10 µM | AID 588497, 2011 | Multiplex microsphere protease cleavage assay | actives 0.22% (n = 360,000); in the data active = inhibition above about 35%, passing the limit was not always enough; inconclusive = no clear call, values can overlap the other calls
Anthrax LF prot – Bacillus anthracis LF protease inhibitors, primary screen, biochemical, multiplex microsphere, MLPCN library; Lethal factor (Bacillus anthracis), P15917; multiplex microsphere protease cleavage assay; inhibition, % at 10 µM; actives 0.12% (n = 360,000)
Autofluor counter – flagged as autofluorescent in microsphere protease counterscreen | compound autofluorescence counterscreen, microsphere flow cytometry; stronger effect = higher value | fluorescence intensity (concentration not given with the values) | actives 3.1% (n = 360,000); in the data active = fluorescence intensity above about 16000; inconclusive = no clear call, values can overlap the other calls
MazF activator – activators of E. coli MazEF toxin-antitoxin RNase, primary screen, biochemical, fluorescence, uHTS; Endoribonuclease toxin MazF (Escherichia coli (strain K12)), P0AE70; FAM/BHQ RNA-DNA oligo cleavage fluorescence, 5 h; activation, % at 20 µM; actives 0.32% (n = 350,000); AID 504720, 2011; in the data active = activation above about 50%
Target sequence (P0AE70 whole entry, looked up): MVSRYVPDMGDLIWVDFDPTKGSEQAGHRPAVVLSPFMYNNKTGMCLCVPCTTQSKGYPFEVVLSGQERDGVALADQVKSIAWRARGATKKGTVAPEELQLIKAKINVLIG
Hits are given with their value; - = inactive; ? = inconclusive; . = no result shown. Cut-off read from the data, not from the text of the source, unless noted: active = inhibition above about 30%; inconclusive = no clear call, values can overlap the other calls; inactive = below that.

SMILES	SSB-PriA inh	BoNT-A LC inh2	BoNT F protease	Anthrax LF prot	Autofluor counter	MazF activator
COc1ccc(C(N)C(=O)O)cc1 (configuration not stated)	-	.	.	.	.	.
Fc1ccc(CNc2ncnc3c2cnn3-c2ccccc2)cc1	-	-	?	-	-	-
CC[C@@](CNC(=O)Cc1ccc(S(=O)(=O)C(C)C)cc1)(OC)c1ccccc1	-	.	.	.	.	.
O=S(=O)(c1cccc(-c2nc3ccccc3s2)c1)N1CCCC1	-	-	-	-	23878	-
Cc1ccc(Nc2nnc(SCC(=O)Nc3ccc(S(=O)(=O)N4CCOCC4)cc3)s2)cc1	-	-	-	-	22187	-
COc1ccc(-c2c(C)oc3ccc(C)cc23)cc1	-	-	-	-	23892	-
Oc1ccc(CN2CCCCC2)c2cccnc12	99	-	-	-	-	-
CC(C)C1Cc2c(sc3ncnc(NN)c23)CO1 (configuration not stated)	46	-	-	-	-	-
Cc1ccc(N2C(=O)N(CC(=O)NCc3ccc(Cl)cc3)C(=O)C2C)cc1 (configuration not stated)	-	-	-	-	-	-
O=C(CSc1ncnc2nc[nH]c12)N1CCN(c2ccc(Cl)cc2)CC1	-	-	-	-	16576	-
O=C(CSc1nnc(-c2ccncc2)n1C1CCCCC1)Nc1cccc(O)c1	-	-	-	-	16523	-
Cc1nc(-c2ccccc2)cs1	-	-	-	-	21622	-
CN(C)CCNC(=O)C(=O)Nc1ccc(Cl)c(N2CCCS2(=O)=O)c1	-	.	.	.	.	.
Oc1oc(-c2ccccc2)nc1C=Nc1ccccc1	-	-	-	-	-	-
Oc1cc(NCc2ccc(F)cc2)cc2cccnc12	-	-	-	-	-	-
C=CCn1c(O)c(N=NC(=S)Nc2ccc(OC)c(Cl)c2)c2ccccc21	-	-	-	30	-	-
CCc1ccc(Nc2n[n+](-c3ccccc3)c(-c3ccc(N(CC)CC)cc3)s2)cc1	-	-	-	-	19557	-
CCOc1nn(CC)cc1C(=O)NCCCn1ccnc1	-	.	.	.	.	.
O=C(NCCCCCCNC(=O)c1ccc(Br)s1)c1ccc(Br)s1	-	-	-	-	23002	-
Cn1c(=O)c2c(-c3ccccc3)n(-c3cc([N+](=O)[O-])ccc3O)cc2n(C)c1=O	.	-	-	-	-	-
COC(=O)CSc1nnc2n1C(C)(C)Cc1ccccc1-2	-	-	-	-	16446	-
CCOC(=O)C1CCN(C(=O)CN2C(=O)C(CC)Oc3ccccc32)CC1 (configuration not stated)	-	-	-	-	-	-
CS(=O)(=O)N(Cc1ccc(Cl)cc1)c1ccc(C(=O)NCCC2=CCCCC2)cc1	-	-	-	-	-	-
CC1=CC(C)(C)N(C(=O)c2ccccc2)c2ccccc21	-	-	-	-	23091	-
COc1cccc(C2C(=C(O)c3ccc(F)cc3)C(=O)C(=O)N2CCN(C)C)c1 (configuration not stated)	-	.	.	.	.	.
SMILES	SSB-PriA inh	BoNT-A LC inh2	BoNT F protease	Anthrax LF prot	Autofluor counter	MazF activator
Cc1cc2ncc3c(n2n1)CCN(C(=O)c1cc(-c2ccc(F)cc2)c[nH]1)C3	-	.	.	.	.	.
CC(=O)c1ccc(S(=O)(=O)N2CCn3cccc3[C@H]2c2ccc(Br)cc2)cc1	-	.	.	.	.	.
COc1ccc(-c2sc(Nc3ccccc3)n[n+]2-c2ccc(F)cc2)cc1Br	-	-	-	-	-	-
COc1ccc2nc(-c3ccc(Cl)c(NC(=O)c4cc5ccccc5oc4=O)c3)cn2n1	-	.	.	.	.	.
c1ccc(Cn2c(NCc3ccco3)nc3ccccc32)cc1	-	?	-	-	22272	-
COc1ccc(-c2c(NC(C)=O)n(C)c3ccccc3c2=O)cc1	-	?	-	-	16417	-
O=C(CCc1nnc2c(N3CCCCC3)nc3ccccc3n12)NCCc1ccc(Cl)cc1	-	.	.	.	.	.
O=C(Nc1cccc(C(F)(F)F)c1)c1ccco1	-	-	-	-	23988	-
Cc1cccc(CN(C)C)c1OC(=O)N(C)C	-	?	-	-	20578	-
